Reference: ChEMBL document CHEMBL3988442, “University of Dundee, Small-Polar-MMV Screening Library” (2021)

Key:
[1] = biological target: T1, Aspartate--tRNA(Asp/Asn) ligase (Mycobacterium tuberculosis (strain ATCC 25618 / H37Rv)) (UniProt P9WFW3); test: Assay for Asp RNA synthetase-1 from Mycobacterium tuberculosis; type: functional; set-up: scale not given: direction of the effect not stated beside the values; settings: 30 µM; note: in the data most compounds retested in dose-response had high values
T1 sequence (whole entry): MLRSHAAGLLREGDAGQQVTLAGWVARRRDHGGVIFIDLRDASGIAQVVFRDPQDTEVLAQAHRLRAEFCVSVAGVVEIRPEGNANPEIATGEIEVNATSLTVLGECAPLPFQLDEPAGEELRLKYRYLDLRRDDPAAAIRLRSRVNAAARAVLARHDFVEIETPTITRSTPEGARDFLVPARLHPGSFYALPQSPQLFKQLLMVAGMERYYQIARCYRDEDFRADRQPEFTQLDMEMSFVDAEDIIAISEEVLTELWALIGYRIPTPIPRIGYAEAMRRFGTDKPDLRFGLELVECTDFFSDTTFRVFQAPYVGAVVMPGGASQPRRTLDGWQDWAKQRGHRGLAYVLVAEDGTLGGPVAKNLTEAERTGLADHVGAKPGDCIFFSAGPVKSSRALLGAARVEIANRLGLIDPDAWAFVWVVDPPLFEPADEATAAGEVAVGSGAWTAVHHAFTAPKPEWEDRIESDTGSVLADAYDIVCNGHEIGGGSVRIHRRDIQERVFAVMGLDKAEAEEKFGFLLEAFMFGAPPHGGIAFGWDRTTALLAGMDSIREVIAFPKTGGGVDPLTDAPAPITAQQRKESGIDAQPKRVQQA

[2] = biological target: Shiga toxin 2 (Escherichia coli O157:H7) (UniProt P09385+P09386); test: E. coli 0.157:H7 Shiga Toxin SOP - stx2 screening assay; type: functional; set-up: scale not given: direction of the effect not stated beside the values; settings: 30 µM

Row | Compound | Percent Effect [1] [%] | Percent Effect [2] [%]
1 | CN(C(=O)c1cccc(C(=O)NS(C)(=O)=O)c1)c1ccccc1 | 9.93 | -20.1
2 | O=C(C1CC=CC1)N1CCC2(CC1)CN(Cc1ccccn1)CCO2 | -0.381 | 3.35
3 | O=C(O)C1(Cc2cccc(-c3ccc(F)c(F)c3)c2)CCOCC1 | 4.93 | 7.92
4 | CC(=O)c1cccc(OCCCC(=O)N(C)Cc2ccccn2)c1 | -1.04 | -20
5 | CCc1cccc(N2CCC(NC(=O)c3ccc(=O)[nH]n3)CC2)c1 | 3.83 | -1.12
6 | Cc1nc(C)n(C2CCCN(C(=O)COCc3ccccc3)C2)n1 (centres undefined) | -4.95 | -2.76
7 | O=C(COCc1ccccc1Cl)N1CCCC(n2cccn2)C1 (centres undefined) | -1.04 | 20
8 | Cc1nc(C)n(CC2CN(CCc3ccncc3)CCO2)n1 (centres undefined) | 1.98 | -14.2
9 | CCn1nnc2c1C(COC)CN(Cc1cccs1)C2 (centres undefined) | -3.5 | 5.25
10 | COCC(=O)NCc1cc(=O)n2c(n1)CN(Cc1ccsc1)CCC2 | 5.55 | 10
11 | c1ccc(OCc2nnc3n2CCN(CC2CCOCC2)C3)nc1 | 10.1 | 7.95
12 | CC(=O)Nc1nc(C(=O)Nc2ccc(N3CCCCC3)nc2)cs1 | 1.12 | -46.3
13 | Cc1cc(C2CCCN2C(=O)c2cc3c(s2)CCC3)on1 (centres undefined) | -0.678 | 5.77
14 | O=C1N(CC2CC2)CCC12CCN(c1ncccn1)CC2 | 3.3 | -4.25
15 | CC(C(=O)N1CCCN(c2ncccc2C#N)CC1)n1cccn1 (centres undefined) | -4.27 | 31.7
16 | CC1CCN(C(=O)CN(Cc2ccco2)C2CC2)CC1 | 0.548 | -5.22
17 | CN1CCCC2(CCN(C(=O)CCn3cncn3)C2)C1=O (centres undefined) | -4.51 | 27.3
